TMEM16A act: activates or potentiates the mouse TMEM16A chloride channel; B-score at 10 µM; hit rate 0.3% among 340,000; AID 623877; HEK293 TMEM16A/YFP-H148Q/I152L, iodide quench fluorescence; hits give low values;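 active = fluorescence-ratio B-score plate-corrected deviation score at least 3 library SD below zero, with starting fluorescence score within 5 deviations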;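 note: channel opened by trigger with iodide after compound preincubation; score built on the fluorescence ratio of max minus min over baseline; more negative score means more quench and so TMEM16A activation or potentiation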
NTR1 ag: NTR1 (human) agonism; hit rate 0.17% among 330,000; P30989; activation, % at 20 µM; NTR1-U2OS beta-arrestin-GFP spot imaging, agonist mode;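 active = activation at or above 40% of the spot to cytoplasm intensity ratio, with at least 20 cells analyzed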
Target sequence (P30989 whole entry, looked up): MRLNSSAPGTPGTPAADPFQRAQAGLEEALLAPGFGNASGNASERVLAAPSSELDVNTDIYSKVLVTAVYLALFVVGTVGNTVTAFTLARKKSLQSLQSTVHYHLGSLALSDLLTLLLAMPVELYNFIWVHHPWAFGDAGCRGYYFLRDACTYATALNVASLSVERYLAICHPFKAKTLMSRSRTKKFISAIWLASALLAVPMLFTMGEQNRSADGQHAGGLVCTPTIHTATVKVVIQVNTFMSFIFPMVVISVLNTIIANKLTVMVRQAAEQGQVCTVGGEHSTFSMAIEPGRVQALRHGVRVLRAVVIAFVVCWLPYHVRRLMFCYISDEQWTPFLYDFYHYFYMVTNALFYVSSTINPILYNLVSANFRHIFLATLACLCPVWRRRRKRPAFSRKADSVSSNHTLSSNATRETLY
CHO-K1 Ca PAM: M1 PAM counterscreen hit in parental CHO-K1 cells; activation, % at 3 µM; ATP EC20, Fluo-8 calcium fluorescence; 0% at ATP EC20, 100% at ATP max; AID 602247; hit rate 0.02% among 360,000;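 active = activation above the run cutoff, the mean activation of all test compounds plus 3 SD, cut at about 40% in these data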;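 note: peak over basal fluorescence ratio in a 140 s read after ATP addition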
CHO-K1 Ca ag: M1 agonist counterscreen hit in parental CHO-K1 cells; Fluo-8 calcium fluorescence; scaled to maximal ATP response, vehicle zero; activation, % at 3 µM; hit rate 0.48% among 360,000; in the data active = activation above about 15%;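 note: untransfected CHO-K1 host cells lacking M1 receptor as counterscreen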
CHO-K1 Ca antag: nonselective inhibitor or artifact in parental CHO-K1 cells; ATP-induced calcium, Fluo-8 fluorescence; inhibition, % at 3 µM; hit rate 0.6% among 360,000; AID 602250;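 active = inhibition above a per-plate cutoff, the plate's mean sample inhibition plus 3 SD, cut at about 24% in these data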
TMEM16A inh: mouse TMEM16A channel inhibition, primary screen; HEK293 TMEM16A/YFP iodide influx fluorescence, ionomycin; normalized B-score (activity score, 25-100; higher = stronger inhibition) at 10 µM; hit rate 1.2% among 310,000; AID 588511;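 active = ratio plate-corrected score three or more library SD toward inhibition, starting fluorescence score within five deviations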;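 note: score derived from kinetic fluorescence span divided by baseline fluorescence per well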
TMEM16A reconf: reconfirmed blocker of mouse TMEM16A calcium-activated chloride channel; AID 652189; inhibition, % at 10 µM; HEK293 TMEM16A/YFP-H148Q, iodide quench fluorescence; ionomycin added to raise cell calcium; hit rate 39% among 2,300; shares compounds with TMEM16A inh;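 active = mean duplicate percent inhibition, scaled so buffer wells are 0 and the reference blocker 100, over three buffer SD above buffer mean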
TMEM16A Ca cntr: alters calcium mobilization in TMEM16A HEK293 cells, counter-screen. shares compounds with TMEM16A inh. TMEM16A/YFP HEK293, Fluo4 calcium mobilization. calcium response (% of ionomycin), % at 10 µM. hit rate 2% among 2,300. AID 652231;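 active = duplicate-averaged calcium signal over 20% of the ionomycin maximum, relative to buffer baseline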;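 note: each well's signal is peak minus trough fluorescence divided by its pre-addition baseline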
YFP-HEK293 quench: counter-screen for TMEM16A inhibitors: effect in parental YFP-HEK293 cells. iodide YFP quench, ionomycin. YFP ratio F(max-min)/F0 at 10 µM. AID 652233. shares compounds with TMEM16A inh. 2,300 tested, under 10 active;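 active = yellow fluorescent protein signal ratio exceeding the buffer control mean by over 5 SD of those controls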;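 note: ratio is mean of duplicate wells from kinetic YFP trace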
ClC-1 rat inh: selectivity of TMEM16A inhibitors: inhibition of rat ClC-1 chloride channel. shares compounds with TMEM16A inh. CHO ClC-1-YFP, iodide influx fluorescence quench; iodide control reads 0, buffer control 100. ratio percent, % at 10 µM. 2,300 tested, under 10 active. AID 652236;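 active = duplicate-mean ratio percent above the mean of iodide-only control wells, which defines zero, plus 5 of their SD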;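 note: higher percent means stronger block of ClC-1 iodide influx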
Numbers stand for hits; i = inactive; nt = not tested or not shown. Only some compounds are listed: those with a hit (about 2.2% of all), similar ones and a draw of the others.

SMILES	TMEM16A act	NTR1 ag	CHO-K1 Ca PAM	CHO-K1 Ca ag	CHO-K1 Ca antag	TMEM16A inh	TMEM16A reconf	TMEM16A Ca cntr	YFP-HEK293 quench	ClC-1 rat inh
COC(=O)c1ccccc1NC(=O)CN1CCC(NC(=O)c2ccc(C)cc2)CC1	i	i	i	i	i	i	nt	nt	nt	nt
COc1cccc(C(C)(O)c2nc(-c3ccc4c(c3)OCO4)cs2)c1 (stereo not given)	nt	nt	i	i	i	nt	nt	nt	nt	nt
CCC(C)Nc1nc(-c2cccc(OC)c2O)nc2ccccc12 (stereo not given)	i	i	i	i	i	100	28.5%	i	i	i
COc1ccc(NS(=O)(=O)c2ccc(N3CCCC3=O)cc2)cn1	i	i	i	i	i	i	nt	nt	nt	nt
COc1ccccc1CNc1nc(NCc2cccc(OC)c2OC)c2sccc2n1	nt	nt	i	i	i	nt	nt	nt	nt	nt
CN(C)c1ncnc2c1ncn2[C@H]1CN(Cc2ccc(-c3ccccc3)cc2)C[C@@H](CO)O1	nt	nt	i	i	i	nt	nt	nt	nt	nt
CCN1CCN(CC(=O)N2N=C(c3cccs3)CC2c2ccc(OC)c(OC)c2)C(=O)C1=O (stereo not given)	i	i	i	i	i	i	nt	nt	nt	nt
Cc1ccccc1-c1cc(C(=O)Nc2sc(C(=O)OC(C)C)c(C)c2C#N)c2ccccc2n1	i	i	i	i	35.0	25	67.5%	i	i	i
CCOC(=O)N1CCC(N(C(=O)Nc2ccc(Cl)c(Cl)c2)C(C)CC)CC1 (stereo not given)	i	i	i	i	i	25	i	i	i	i
COc1ccc(C(C)=O)cc1COC(=O)c1cc(C)nc2ccccc12	i	i	i	i	i	i	nt	nt	nt	nt
CCN(c1cccc(C(F)(F)F)c1)S(=O)(=O)c1ccc2c(c1)CCN2C(=O)C1CC1	i	i	i	i	i	100	i	i	i	i
CC(C)=C[C@H]1C[C@H](C)[C@H]2CC[C@H](C)c3c(O)c(O[C@H]4OC[C@H](O)[C@@H](O)[C@@H]4O)c(C)c1c32	nt	nt	i	i	i	nt	nt	nt	nt	nt
CCOC(=O)c1ccccc1NC(=O)CSc1nnnn1C1CCCCC1	i	i	i	i	i	100	i	i	i	i
CC(C)(C)C1CCc2onc(C(=O)Nc3ccc(F)cc3F)c2C1 (stereo not given)	i	i	i	i	i	100	i	i	i	i
Cc1cnc(NS(=O)(=O)c2ccc(N)cc2)nc1-c1ccccc1O	nt	nt	i	i	i	nt	nt	nt	nt	nt
COc1ccccc1NS(=O)(=O)c1ccc(C)c(NS(=O)(=O)c2cc(NC(C)=O)ccc2OC)c1	i	nt	i	i	i	nt	nt	nt	nt	nt
CC(NC(=O)Nc1cccc([N+](=O)[O-])c1)(C(F)(F)F)C(F)(F)F	i	i	i	i	i	100	i	i	i	i
COc1ccc(-c2cc3ccc(O)cc3oc2=O)cc1OC	i	i	i	i	i	i	nt	nt	nt	nt
COCCNC(=S)N/N=C/c1c2ccccc2cc2ccccc12	i	i	i	i	i	i	30.0%	i	i	i
O=S1(=O)CC/C(=N\O)c2ccccc21	i	i	i	i	i	25	i	i	i	i
CCCCn1nnnc1C(c1cc2ccccc2o1)N(CCC#N)Cc1ccccc1 (stereo not given)	nt	nt	i	i	i	nt	nt	nt	nt	nt
Cc1ccc(C(=O)c2cnc3ccccc3c2-c2ccccc2)cc1	i	i	i	i	i	100	i	i	i	i
CCCCCCCCN1C(=O)[C@H](CC(=O)NCCCOC)C[C@@]2(C(=O)OC)CCCCC=C12	nt	nt	i	i	i	nt	nt	nt	nt	nt
CCCCCOc1ccc(/C=C/c2c([N+](=O)[O-])c(=O)n(C)c(=O)n2C)cc1	i	i	i	i	i	i	nt	nt	nt	nt
C=CCc1ccc(O)c(-c2ccc(O)c(CC=C)c2)c1	i	i	i	i	i	100	56%	i	i	i

Screens (PubChem BioAssay)
